Experimental findings from PubChem BioAssay (NCATS) are described below.

Records with an inconclusive call do not appear. Entries that show only a call come without a potency. The source made the active and inactive calls. Calls follow the shape of the dose curve; as a rule, active = well fitted cell-killing curve with a large enough effect; inconclusive = small, poorly fitted or top-dose-only effect, or effect the other way; inactive = flat fitted curve, though single readings scatter.

This assay is described as follows: Cell Viability - HUV-EC-C (AID 542). Also: nearly all actives have a fitted effect of over 35% in size. Conditions: HUV-EC-C endothelial cell viability, qHTS; series mostly up to 92.2 µM. The source says:
NIH Chemical Genomics Center [NCGC]
NIH Molecular Libraries Screening Centers Network [MLSCN]
National Institutes of Environmental Health Sciences [NIEHS]
National Toxicology Program [NTP]
We have developed a 1536-well cell-based assay for quantitative high throughput screening (qHTS) against a number of cell lines to determine in vitro cytotoxicity of small molecules. This particular assay uses the HUV-EC-C cell line which is derived from normal human vascular endothelial cells.
NCGC Assay Protocol Summary:
The CellTiter-Glo luminescent cell viability assay (Promega) is a homogeneous method to measure the number of viable cells in culture. The end point readout of this assay is based on quantitation of intracellular ATP, an indicator of metabolic activity, using the luciferase reaction. Luciferase catalyzes the oxidation of beetle Luciferin to oxyluciferin and light in the presence of ATP. The luminescent signal is proportional to amount of ATP present.
Using the CellTiter-Glo luminescent cell viability assay, the amount of cellular ATP was measured in the HUV-EC-C cell line with complete culture medium following compound treatment for 40 hours. The assay was performed in opaque white Kalypsys 1536-well plates. In the screen, tamoxifen and doxorubicin were used as positive controls. Library compounds were measured for their ability to cause acute toxicity in the cell line, as reflected by a decrease in intracellular ATP levels, in a concentration-dependent manner. […] AC50 values were determined from concentration-response data modeled with the standard Hill equation.
qHTS protocol for CellTiter Glo HUV-EC-C cellular assay
[Step] [Parameter] [Value] [Description]
1. Reagent; 5 uL; 1000 HUV-EC-C cells/well
2. Time; 5 hr; 37 °C incubation
4. Controls; 23 nL; Tamoxifen 0.34 uM to 100 uM & Doxorubicin 0.02 nM to 100 uM
5. Time; 40 hr; 37 °C incubation
6. Reagent; 5 uL; CellTiter Glo reagent
7. Time; 20 min; Room Temperature
8. Detection; Luminescence; Viewlux plate reader
Keywords: cell viability, cytotoxicity, HUV-EC-C cell line, luminescence, NTPHTS, NTPHTS_NCGC, NIEHS, EPA, DSSTox, MLSMR, MLSCN, NIH Roadmap, qHTS, NCGC
On the technique in general: qHTS replaces the single test concentration by a dilution series.
Turning to `CNC(=O)N(c1ccccc1)c1ccccc1`, the Potency result was “inactive”.
Then `BrC/C=C/CBr`, with “inactive”.
As for `BrC(Br)C(Br)Br`, the Potency result was “inactive”.
Regarding `NC(=O)/N=N/C(N)=O`, the Potency entry was “inactive”.
Regarding `CSc1ccc(C=O)cc1`, the Potency entry was “inactive”.
On to `COC(=O)CCC(=O)OC`, for which the Potency entry was “inactive”.
Then `C1COC1`, with “inactive”; and `NC(=O)c1ccccc1[N+](=O)[O-]`, with “inactive”.
Regarding `COc1ccc(N)c(OC)c1`, the Potency entry is “inactive”.
The same measure for `CCCOCC(C)OCC(C)O` (stereo not given): “inactive”; for `Oc1c(Cl)ccc(Cl)c1Cl`: “inactive”; for `C1CCOC1`: “inactive”.
As to `O=C(O)c1ccc(C(=O)O)cc1`, the Potency result was “inactive”.
Take `CC1(N)CCC(C(C)(C)N)CC1` (stereo not given): the Potency entry was “inactive”.
The same measure for `CCc1ccccc1O`: “inactive”; for `Cc1cccc(C)c1O`: “inactive”.
The same measure for `Cc1ccccc1C=O`: “inactive”; for `Cc1cc([N+](=O)[O-])ccc1N`: “inactive”.
The same measure for `O=C(O)CCSSCCC(=O)O`: “inactive”; for `CCCCCCCCN`: “inactive”; for `Nc1cccc(S(=O)(=O)O)c1`: “inactive”.
Turning to `COC(=O)c1ccccc1`, the Potency result was “inactive”.
The same measure for `O=C1OC(=O)c2c(Cl)c(Cl)c(Cl)c(Cl)c21`: “inactive”; for `Cc1ccc2cccnc2c1`: “inactive”; for `Nc1ccc([N+](=O)[O-])c(N)c1`: “inactive”.
The same measure for `C=Cc1ccccc1C=C`: “inactive”; for `CCCCCCCCCCCCC1CO1` (stereo not given): “inactive”; for `COc1ccccc1[N+](=O)[O-]`: “inactive”.
The same measure for `Cc1ccc(Cl)cc1`: “inactive”.
As to `Cc1cccc(Br)c1`, the Potency entry was “inactive”.
As to `Nc1cccc(N)c1`, the Potency result is “inactive”.
Then `C=C(C)C(=O)OCC(C)O` (stereo not given), with “inactive”; and `O=C(O)c1cccc([N+](=O)[O-])c1`, with “inactive”.
The same measure for `O=C1NC(=O)c2cc([N+](=O)[O-])ccc21`: “inactive”.
The same measure for `CC(C)CCOC(=O)/C=C/c1ccccc1`: “inactive”; for `O=C(O)CN(CC(=O)O)CC(=O)O`: “inactive”; for `CCCCC(CC)COC(=O)CCCCC(=O)OCC(CC)CCCC` (stereo not given): “inactive”.
For the compound `CC(=O)c1cc(C)oc1C`, the Potency entry is “inactive”.
The same measure for `Cc1ccc(S(=O)(=O)NC2CCCCC2)cc1`: “inactive”; for `FB(F)F`: “inactive”.
